# High-throughput results from PubChem.
# KCNQ2 inh: rat KCNQ2 potassium channel inhibitors, primary screen, cell-based, CHO-K1, FluxOR thallium flux, B-score. 20 min; active compounds read low. B-score at 10 µM. 310,000 tested, 1.1% active. AID 2156, 2009;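 active = fluorescence ratio B-score at most minus 3 library SDs, with starting brightness B-score within 2 library SDs, cut at about -5.5 in these data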
# KCNQ2 enhance: potentiators of rat KCNQ2 potassium channel | 310,000 tested, 0.54% active | CHO-K1 KCNQ2, FluxOR thallium flux fluorescence; active compounds read high | B-score at 10 µM | AID 2239, 2010;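 active = fluorescence ratio B-score at least 3 SD of library B-scores, with initial fluorescence B-score within 3 of them, cut at about 5.3 in these data; same plate scores as AID 2156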;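 note: B-score of peak minus minimum over baseline fluorescence ratio after K+ and Tl+ stimulus; positive B-score means potentiation of KCNQ2 with more thallium influx and brighter signal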
# Kir21 conf inh: mouse Kir2.1 channel blockers, retest, confirmation, cell-based, FluxOR thallium flux, duplicate; 2,300 tested, 41% active; Kir2.1-expressing cells, FluxOR thallium flux fluorescence; active compounds read low; shares compounds with KCNQ2 enhance; Tl flux remaining, % of negative control (active compounds read low), % at 10 µM; AID 2032, 2009;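 active = Primary-screen hit whose thallium flux fell at least 3 control SD below untreated wells in both duplicates, with normal baseline fluorescence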;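 note: 0% = blank wells without stimulus and 100% = stimulated no-compound controls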
# Target sequence (P35561 whole entry, looked up): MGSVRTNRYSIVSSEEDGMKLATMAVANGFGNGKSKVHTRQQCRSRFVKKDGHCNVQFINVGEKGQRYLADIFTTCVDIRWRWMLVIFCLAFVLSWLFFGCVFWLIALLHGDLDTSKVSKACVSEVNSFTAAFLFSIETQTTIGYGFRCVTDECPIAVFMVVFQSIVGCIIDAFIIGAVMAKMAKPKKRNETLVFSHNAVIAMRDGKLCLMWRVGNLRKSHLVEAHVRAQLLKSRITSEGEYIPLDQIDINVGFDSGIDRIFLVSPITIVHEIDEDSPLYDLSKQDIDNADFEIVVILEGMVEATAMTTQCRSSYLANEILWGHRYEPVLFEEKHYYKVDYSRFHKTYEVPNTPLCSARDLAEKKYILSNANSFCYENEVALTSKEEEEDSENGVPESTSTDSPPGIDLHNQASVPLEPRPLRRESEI
# HEK293 ctr: alters thallium flux in parental HEK293 cells, Kir2.1 counter-screen. FluxOR thallium flux fluorescence; 0% = unstimulated blank wells. FluxOR signal as % of negative control (100 = no effect), % at 10 µM. 2,300 tested, 19% active. shares compounds with KCNQ2 enhance. AID 2105;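 active = dye signal at least 3 control SD above or below untreated wells in both duplicates, raw fluorescence within 3, either direction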;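 note: percent is based on the flux ratio of peak minus minimum fluorescence over baseline F0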
# CHO-K1 Tl ctr: nonspecific thallium flux increase in parental CHO-K1, confirmation, counter-screen for KCNQ2 potentiator project, cell-based, FluxOR thallium flux, duplicate; shares compounds with KCNQ2 enhance; parental CHO-K1 cells, FluxOR thallium flux fluorescence; zero = vehicle mean+3SD, 100% = vehicle-minus-blank window; activity increase over 3SD of controls, % at 10 µM; 1,200 tested, 43% active;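 active = signal rise of at least 3 SD above the untreated control mean, in both duplicate wells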;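 note: counter screen of KCNQ2 potentiator hits so any rise reflects channel-independent effects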
# KCNQ1 sel pot: human KCNQ1 channel potentiation off-target, confirmation, selectivity assay for KCNQ2 potentiator project, cell-based, CHO, FluxOR thallium flux; shares compounds with KCNQ2 enhance; AID 2283, 2010; 1,200 tested, 28% active; activation over 3SD threshold, % at 10 µM; CHO KCNQ1 stable, FluxOR thallium flux fluorescence; beyond 3SD, as % of vehicle-control signal;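 active = fluorescence ratio rise of at least 3 SD of vehicle wells above their mean, in both replicate wells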;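 note: 0% = vehicle mean plus 3 SD and 100% = vehicle minus unstimulated blank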
# KCNQ2 pot confirm: rat KCNQ2 channel potentiators, confirmation, cell-based, CHO, FluxOR thallium flux, duplicate; shares compounds with KCNQ2 enhance; 1,200 tested, 68% active; AID 2287, 2010; CHO-KCNQ2 cells, FluxOR thallium flux fluorescence; potentiation, less the hit threshold, % at 10 µM;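 active = fluorescence ratio rising 3 SD or more over the vehicle control mean in both replicates, plus primary screen hit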;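 note: peak minus minimum thallium fluorescence divided by baseline after K/Tl stimulus; 0% = vehicle mean plus 3 SD and 100% = vehicle minus unstimulated blank difference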
# Kir21 spec: mouse Kir2.1 channel activation off-target, confirmation, selectivity assay for KCNQ2 potentiator project, cell-based, HEK293, FluxOR thallium flux. shares compounds with KCNQ2 enhance. activity over 3SD threshold, % at 10 µM. AID 2345, 2010. HEK293 Kir2.1, FluxOR thallium flux fluorescence. 1,200 tested, 2% active;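 active = fluorescence ratio rise of at least 3 SD above the vehicle-control mean, seen in both replicates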;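 note: 0% = vehicle mean plus 3 SD and 100% = vehicle minus no-stimulus blank window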
# KCNQ2 W236L MoA: potentiators of retigabine-insensitive KCNQ2 W236L, mechanism study for KCNQ2 potentiator project, cell-based, rat KCNQ2 W236L, CHO, automated patch clamp; shares compounds with KCNQ2 enhance; automated patch clamp current; current increase over 3SD of negative controls (%), active compounds read high, % at 25 µM; 940 tested, 10% active; AID 2558, 2010;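 active = current increase at least 3 SD of the untreated controls above them in both duplicate recordings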
# Starred values were filed as active, the others as inactive; i = inactive; . = no result given. The list is not random: actives were taken first. Their share in the collection is about 1.6%.
SMILES,KCNQ2 inh,KCNQ2 enhance,Kir21 conf inh,HEK293 ctr,CHO-K1 Tl ctr,KCNQ1 sel pot,KCNQ2 pot confirm,Kir21 spec,others
CCC(c1nnc(SCC(=O)Nc2ccc(NC(C)=O)cc2)n1Cc1ccccc1)N(C)C (centres undefined),i,0.76,.,.,.,.,.,.,
O=C(O)/C=C/C(=O)c1ccc2c(c1)CCc1ccccc1-2,i,8.6*,.,.,30*,-7,35*,-73,KCNQ2 W236L MoA=i
Cc1cc(C)c(NC(=O)CS)c(Cl)c1,i,20*,i,i,-16,-2,95*,-40,KCNQ2 W236L MoA=i
Cc1cccc(CCNC(=O)C2CCN(S(=O)(=O)c3ccccc3)CC2)c1,i,1,.,.,.,.,.,.,
CC(c1ccccn1)N(CCN(C)C)C(=S)Nc1cccc(F)c1 (centres undefined),i,1.3,.,.,.,.,.,.,
COc1ccc(NC(=S)N2CCC(c3ccccc3)C2)cc1 (centres undefined),i,0.91,.,.,.,.,.,.,
COc1ccc(C(=O)Nc2ccnc(-c3cccnc3)n2)cc1,i,5.3*,i,i,-4,-16,-6,-16,
CC(/C=C1\SC(=S)N(NC(=O)c2ccncc2)C1=O)=C\c1ccccc1,i,3.2,.,.,.,.,.,.,
CCN1CCN(C(=O)c2cn(CCOC)c(=O)c3c2c2ccccc2n3C)CC1,i,0.06,.,.,.,.,.,.,
Clc1ccccc1-c1nnc2n1-c1ccccc1SC2,i,.,.,.,.,.,.,.,
NS(=O)(=O)c1ccc2nc(NC(=O)Nc3ccc(F)cc3)sc2c1,i,.,.,.,.,.,.,.,
CCOc1cc(CNCC(C)C)cc(Cl)c1OCc1ccccc1,i,.,20%*,i,.,.,.,.,
COc1ccc(CN2CCN(C3CCC3)CC2CCO)c(F)c1 (centres undefined),i,13*,i,i,-13,-18,-8,-27,
CCn1c(O)c(N=NC(=O)CNC(=O)c2ccco2)c2ccccc21,i,2.6,.,.,.,.,.,.,
O=C(CSC(=S)N1CCN(c2ccccc2)CC1)Nc1nc(-c2ccccc2)c(-c2ccccc2)o1,i,0.92,.,.,.,.,.,.,
Cc1noc(C)c1CSc1nc2ccccc2n1CCc1ccccc1,-6*,-6,66%*,i,.,.,.,.,
Clc1ccc(Cl)c(OCCCCNCc2ccccc2)c1,i,.,.,.,.,.,.,.,
O=C(CN1CCN(Cc2ccccc2)CC1)N1CCCc2ccccc21,i,0.64,.,.,.,.,.,.,
CCc1ccc(C(C)NC(=O)c2cccs2)cc1 (centres undefined),i,5.3*,i,i,-18,46*,-2,-33,KCNQ2 W236L MoA=i
CC1=C(C(N)=O)C(c2cccs2)n2nc(-c3cccc(Cl)c3)nc2N1 (centres undefined),i,5.8*,i,i,53*,-11,-4,-38,KCNQ2 W236L MoA=0.9%*
COc1cccc(CNC(=O)c2cc(S(=O)(=O)N3CCOCC3)cn2C)c1,i,.,.,.,.,.,.,.,
O=C(COc1ccccc1)N=C1SC2CS(=O)(=O)CC2N1c1ccc(F)cc1F (centres undefined),i,2.1,.,.,.,.,.,.,
CC(C(=O)N1CCCC1)N1CCN(c2ccccc2O)CC1 (centres undefined),i,.,.,.,.,.,.,.,
O=C(COC(=O)c1cccc(Cl)c1)NCCN1C(=O)CSC1=O,i,0.05,.,.,.,.,.,.,
COc1ccc(CNCc2ccc3ccccc3c2)c(OC)c1,i,4.5,24%*,i,.,.,.,.,
SMILES,KCNQ2 inh,KCNQ2 enhance,Kir21 conf inh,HEK293 ctr,CHO-K1 Tl ctr,KCNQ1 sel pot,KCNQ2 pot confirm,Kir21 spec,others
COc1cccc(OC)c1C(=O)Nc1ccc2c(c1)N(S(=O)(=O)c1cccs1)CCC2,i,1.2,.,.,.,.,.,.,
O=C(O)CN1C(=O)/C(=C2\C(=O)N(Cc3ccccc3Cl)c3ccccc32)SC1=S,i,6.2*,i,i,-11,-11,-21,-42,
COC(=O)Cc1nnc(SCC(=O)Nc2ccccc2)c2ccccc12,i,0.71,.,.,.,.,.,.,
CCN(CC)CCCN(C(=O)c1ccco1)c1nc(-c2ccc(Cl)cc2)cs1,i,.,51%*,i,.,.,.,.,
NNc1nc2c(F)cccc2s1,i,.,.,.,.,.,.,.,
O=C(Cc1ccc(-n2cnnn2)cc1)NC12CC3CC(CC(C3)C1)C2,i,6.2*,i,i,83*,-17,3.4*,-41,KCNQ2 W236L MoA=i
N#Cc1c(N2CCOCC2)nc(N2CCCCC2)c2c1CCN(C1CCCCC1)C2,i,11*,i,i,-16,10*,16*,-22,KCNQ2 W236L MoA=i
CC(Oc1ccccc1F)C(=O)NNC(=O)c1ccc(F)c(S(=O)(=O)N2CCOCC2)c1 (centres undefined),i,4.3,.,.,.,.,.,.,
Cc1ccc(C(=O)COc2cc(O)c3c(=O)cc(-c4ccccc4)oc3c2)cc1,i,.,.,.,.,.,.,.,
Cc1ccc(-n2nnnc2CN2CCCCC2)cc1,i,0.12,.,.,.,.,.,.,
COc1cccc(OCCCCSc2ncccn2)c1,i,.,.,.,.,.,.,.,
CCOC(=O)CSc1[nH]c2cc(OC)ccc2c1[N+](=O)[O-],i,0.03,.,.,.,.,.,.,
Cc1ccc(Cl)cc1NC(=O)CN1C(=O)COc2ccc(S(=O)(=O)N3CCOCC3)cc21,i,.,.,.,.,.,.,.,
O=C(NCCCNC(=O)c1ccco1)c1ccc(Cl)cc1,i,.,.,.,.,.,.,.,
N#C/C(=N\Nc1ccc(F)cc1)C(=O)C1CC1,i,2,.,.,.,.,.,.,
CCCCN(Cc1cccs1)S(=O)(=O)c1csc(C(N)=O)c1,i,.,46%*,i,.,.,.,.,
